Test results reported in the supplement of paper PMC10681739.
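Also: Full-length recombinant human RUNX1 bound to double-stranded 36-bp genomic probes on a high-density microarray, scored as Alexa488 fluorescence per spot via anti-RUNX1 antibody, median of four replicate spots.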

These sequences were tested against RUNX1 (UniProt Q01196) (assay: RUNX1 binding intensity (PBM fluorescence), RUNX1 alone (arbitrary fluorescence units); higher = stronger binding). Details: RUNX1 concentration 2 nM; ETS1 concentration 0 nM.
RUNX1, sequence (Q01196 whole entry): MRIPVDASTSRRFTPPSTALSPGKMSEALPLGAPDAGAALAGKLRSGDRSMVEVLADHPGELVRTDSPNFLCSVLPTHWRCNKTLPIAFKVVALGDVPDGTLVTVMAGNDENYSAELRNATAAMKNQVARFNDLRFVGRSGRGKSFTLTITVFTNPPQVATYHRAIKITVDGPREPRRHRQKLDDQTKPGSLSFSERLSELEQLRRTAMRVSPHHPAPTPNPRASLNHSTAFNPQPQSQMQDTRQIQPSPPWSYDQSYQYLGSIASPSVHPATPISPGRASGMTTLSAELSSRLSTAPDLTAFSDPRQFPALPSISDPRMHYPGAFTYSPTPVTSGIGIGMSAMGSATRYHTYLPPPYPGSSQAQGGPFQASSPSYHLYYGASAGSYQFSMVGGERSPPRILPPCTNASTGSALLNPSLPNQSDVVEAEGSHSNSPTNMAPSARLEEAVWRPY
Method: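 Cooperative gcPBM on 36-bp genomic probes with neighbouring ETS1 and RUNX1 sites. Recombinant human RUNX1 (2 nM) was incubated alone or with ETS1 (25 nM) and detected with anti-RUNX1 antibody plus Alexa488 secondary. Values are medians over 4 replicate spots; the RUNX1+ETS1 data were normalised to the RUNX1-only data. The probes sit in constant array flanks that are not printed.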
In the case of GGGGGAAGCTTCCTGAGGTGAAATAGACCGCTGTGC, the RUNX1 binding intensity is reported as 735.
With CATCTCGGAAACGGACAGCAAGATCCCGCATTAACA the RUNX1 binding intensity was 977.
Sequence CGGCGCCTTCCGCAGAGGGACTGCGGCTTTCTGCGC has an RUNX1 binding intensity of 946.
GCGGCTTTGTACGGAAACCCACACACATTGTTATTT gave an RUNX1 binding intensity of 984.
Work on GTTGGTCGCGCGCCTTCCTGCGGCTAAGATGGCGAC yielded an RUNX1 binding intensity of 749.
CCCAGAGCTTCCGATTGGCTCTTCTGTGGTGGCGGG showed an RUNX1 binding intensity of 1010.
With CCCATCCATCCGCCTCCAAAGTAACCTCAAGAATTT the RUNX1 binding intensity was 2140.
TTAACTCCACGGAAGAATAAACCACCACCGCTCACC was tested, and the RUNX1 binding intensity was 1080.
Work on TCAAGTTTGGTAACAGGATGTGGTAGGAGGAACACA yielded an RUNX1 binding intensity of 747.
ATGGTCCAGGAAGATAAGGGCTGAAAACCACCCACT was tested, and the RUNX1 binding intensity was 857.
For CTTTCTGGTTTCCTTCCTTTTTGGTTTTGGTTTCAT, the RUNX1 binding intensity was 1630.
For ACCAGAACAGGAAATGTTAGTGGTTGAGTTAACGGT, the RUNX1 binding intensity was 700.
In the case of GGGCGGAAGGGGTTCGCACGCCAAGAACCGCCATGC, the RUNX1 binding intensity is reported as 855.
Sequence CCGGGAAACACGGGAGAGCGACCGAAACCGCAATCA has an RUNX1 binding intensity of 3650.
With ATTTTAGCATTTTCCTGCTCGGAGACCACATGTTTG the RUNX1 binding intensity was 1170.
ACGGTGCGTTTCCCCAACTACACCGCACGTCACGGA gave an RUNX1 binding intensity of 988.
For TCTGGCTGGGTGTTGGGATGTGGTTAACCGGGTTGG, the RUNX1 binding intensity was 797.
For AGTTTCCTGAACTCAGAGCACAGTTGTGGTGCAGAA, the RUNX1 binding intensity was 743.
For TTGTTCCACCCCCGCGGAAACCGCTGCTCGCTGGGC, the RUNX1 binding intensity was 913.
Sequence GTGCTAGGACACAGGAAGCGATACCACAAAGAACAT has an RUNX1 binding intensity of 818.
With CCACCATCTTTCCGGCTCCCTCGCGACCACCACGAC the RUNX1 binding intensity was 1410.
For GCCAAGGCCTTCCGCCGAGTTGGTTTTTGGGTTGTT, the RUNX1 binding intensity was 867.
In the case of CTCCCGGACGCTAACGTCTGGCAAACCACATTGCCC, the RUNX1 binding intensity is reported as 993.
CTGGGCGTGGGCTTCCTGCGGCTGAGTGGCAGCTTC gave an RUNX1 binding intensity of 740.
In the case of GCTTAAGGAAGGGACAACTAGAGTGGGTTACTCTGC, the RUNX1 binding intensity is reported as 863.
For TTACCCCGGCGGAACGGAGGCCTGCGGTCGCGGCGG, the RUNX1 binding intensity was 941.
Work on TCCGCCCGCGGATGCTGAGAACCGCAGCTGCACAAG yielded an RUNX1 binding intensity of 948.
AGGCCAGACGCCTTCCGTGGTTTACGGTGAGGGTGG gave an RUNX1 binding intensity of 884.
Sequence TTATGCCTCAGGATGAACGAACCTCAAACACCCAGG has an RUNX1 binding intensity of 904.
CCGCCCCCGGACGGTCACAGCACCCAAACCGCAGGC gave an RUNX1 binding intensity of 2740.
For ATTGCTTCCGACGCTACTCCTGCCGGGTCACCACAG, the RUNX1 binding intensity was 785.
Sequence CGAACTCCCGTCCGGCCGCGCCCGCAGCCCGCCGCC has an RUNX1 binding intensity of 960.
In the case of CAGAGGAAGCCCACCCCATAAAAGAACCACAGATAA, the RUNX1 binding intensity is reported as 1010.
CCAGTGCAGAAACATCCCTCCTGCCGCAGCTTTGTC was tested, and the RUNX1 binding intensity was 1020.
For CTCAGGTTATCTAGGAAATCTACCGCACGCTAAAGT, the RUNX1 binding intensity was 858.
Work on TGAGTTTTGTTTCCGATTCACCACAGAAGATACTTT yielded an RUNX1 binding intensity of 2230.
CTTTGTTACTTTGGGGAAATGTGGTTCTGCGCCACC was tested, and the RUNX1 binding intensity was 1110.
For TTCATAAAGGAGAGGAAACCTGACCACGACAGAAAG, the RUNX1 binding intensity was 897.
TGCTGCAGCGGCGCTTCCTGGTGGTCAGGGCGCCAT gave an RUNX1 binding intensity of 707.
